Compound activity: PubChem BioAssay, National Center for Advancing Translational Sciences (NCATS)
HT1080 IDH1KD tx: kills HT-1080 cells with IDH1 knockdown | HT-1080 IDH1 knockdown viability, ATP luminescence, 48 h | Potency, µM (series often up to 46.1 µM), for the others: at the top dose activity, negative = toxicity, actives largely listed as cytotoxic | 2% of 360,000 active | AID 686971;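 further: potency means the concentration at half of the fitted maximal effect; 0% = DMSO wells and -100% = cell-free medium wells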
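Assay cells: HT-1080 with IDH1 knockdown, 750 per well, RPMI/5% FBS. Exposure: 48 h at 37 °C following 2 h pre-incubation. Read: CellTiter-Glo luminescence; fitted concentration-response, curve class assigned.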
DT40 TDP1 CPT: growth inhibition of DT40 Tdp1-/-;hTDP1 cells with camptothecin (screen for TDP1 inhibitors); 12% of 420,000 active; chicken DT40 Tdp1-/-;hTDP1 cells + 20 nM CPT, ATP luminescence, 48 h; Potency, µM (series often up to 46.2 µM), for the others: at the highest dose activity change, negative = growth inhibition, hits mostly inhibitors; further: potency means the concentration at half of the fitted maximal effect; nearly all actives have a fitted effect of over 55% in size
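Chicken DT40 Tdp1-/- cells stably complemented with human TDP1 were seeded at 400 cells/well in medium containing 20 nM camptothecin, exposed to pin-transferred compounds, and grown at 37 °C for at least 48 hr. Viability was read as ATP luminescence.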
TDP1 cell noCPT: qHTS for Inhibitors of human tyrosyl-DNA phosphodiesterase 1 (TDP1): qHTS in cells in absence of CPT. 15% of 420,000 active. DT40 Tdp1-/- hTDP1 cells, no CPT, ATP luminescence, 48 h. Potency, µM (highest dose often 46.2 µM), for inactives: at the highest dose activity change, negative = growth inhibition, most hits filed as inhibitors. AID 686978, 2013; further: potency means the concentration at half of the fitted maximal effect; nearly all actives have a fitted effect of over 55% in size
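Chicken DT40 Tdp1-/- cells complemented with human TDP1, screened without camptothecin (DMSO vehicle only), 400 cells/well. Compounds pin-transferred, cells incubated at 37 °C for at least 48 hr. Growth read as ATP-dependent luminescence (CellTiter-Glo, 30 min at RT).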
HT1080-NT tox: kills 2HG-producing HT-1080-NT fibrosarcoma cells; Potency, µM (highest dose often 46.1 µM), for inactives: at the highest dose activity, negative = less viability, usual class: cytotoxic; 1.6% of 360,000 active; HT-1080-NT fibrosarcoma viability, CellTiter-Glo ATP luminescence, 48 h;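 further: NT is the 2HG producing partner of a matched IDH1 knockdown line; potency means the concentration at half of the fitted maximal effect; 0% = DMSO-treated cells and -100% = media-only wells without cells; nearly all actives have a fitted effect of over 55% in size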
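Toxicity toward the 2HG-producing NT line was scored as %Activity, normalised to DMSO and no-cell wells, from CellTiter-Glo luminescence after 48 hours' treatment.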
IL-1B inflam inh: blocks inflammasome-driven IL-1 beta release | activity change, % at 57.5 µM | 4.7% of 360,000 active | THP-1 LPS/ATP IL-1B secretion, AlphaLISA, 16 h; stronger effect = lower value; in the data active means activity change below about -50%; inconclusive means mostly about -30% to -49%
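Secreted IL-1B measured by AlphaLISA bead assay after 16 h compound exposure of THP-1 cells; compounds (final up to 57.5 uM) added 1 h before LPS (250 ng/mL) and ATP (1.25 mM) stimulation; lower signal means less secretion.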
* hit, by the source's call; i = inactive; ? = inconclusive; · = no result shown; [ ] = dose if it differs, or a comment. Only some compounds are listed: those with a hit (about 19% of all), similar ones and a draw of the others. Unless noted, the call rests on the fitted dose curve; in most records, active means well fitted curve in the direction sought with a large enough effect; inconclusive means small, poorly fitted or top-dose-only effect, or another doubt; inactive means no such curve, though single readings can be large; an effect the other way counts as inactive or inconclusive. Unless noted, on the % scale 0 is the no-effect control and ±100 the full control effect.

SMILES | HT1080 IDH1KD tx | DT40 TDP1 CPT | TDP1 cell noCPT | HT1080-NT tox | IL-1B inflam inh
COc1ccc(CN2CCN(C(=O)Cn3ncn4cccc4c3=O)CC2)c(OC)c1OC | 0.4% | -25.8% | -6.2% | -0.5% | 3.5
CC(C)NC(=O)[C@]1(C)CCC[C@@]2(C)C3CC[C@@]4(C)C[C@]3(CCC21)CC4=O (stereo partly drawn) | -0.3% | ? | -28.4% | 1.8% | 17.0
CN(C)c1ccc(-c2nc3cnccn3c2Nc2ccc3c(c2)OCCO3)cc1 | 2.4% | -29.5% | -5.7% | 15.4% | 2.6
COc1ccc(NC2CCCN(C(=O)c3cc4ncccn4n3)C2)cc1 (stereo not drawn) | 5.6% | 8.0% | 2.8% | 0.2% | 4.5
Cc1ccc(NC(=O)CSc2nccn2C)cc1F | 19.4% | 6.0% | 11.0% | 29.3% | -21.0
Cc1ccc(NC(=O)C2=CC(c3ccc(C)cc3)=NS(=O)(=O)N2C)cc1 | -16.1% | ? | ? | -1.1% | 19.1
CCOC(=O)C1(CC2CCCCO2)CCN(S(=O)(=O)c2ccsc2)CC1 (stereo not drawn) | 2.7% | -13.2% | -1.8% | -1.0% | 11.1
CC1CN(c2ncnc3c2c(-c2ccccc2)cn3-c2ccc(F)cc2)CC(C)O1 (stereo not drawn) | ? | 16.4µM* | 9.2µM* | ? | ?
COc1ccccc1NC(=O)C(=O)NCCC1CCCCN1S(=O)(=O)c1ccc(F)cc1 (stereo not drawn) | -7.6% | 14.6µM* | 18.4µM* | -5.2% | -23.6
NC(=O)c1cccn1Cc1cccc(Cl)c1 | -25.6% | 20.6µM* | ? | -6.2% | 19.8
O=[N+]([O-])c1cc(Br)c(O)c(/C=N/Nc2nnnn2-c2cccc3ccccc23)c1 | -16.9% | -16.5% | -4.5% | ? | 20.7
Cc1ccc(CN2CCSc3ccc(C(=O)NCCc4ccccc4)cc32)cc1 | · | 23.1µM* | 23.1µM* | · | ·
Cc1nn(-c2cc(C)c3ccccc3n2)c2c1C1C(C2)C1(C)C (stereo not drawn) | -10.8% | 18.4µM* | ? | 2.7% | 26.2
Cc1ccc(CNC(=O)CSc2n[nH]c(-c3ccc(F)cc3)n2)cc1 | · | ? | 16.4µM* | · | ·
COc1ccccc1C=Cc1ccnc2ccccc12 | -0.5% | ? | ? | 0.6% | -93.1*
C/C(=N\Nc1nccnc1Cl)c1ccc(Br)cc1 | 3.2% | ? | -9.4% | -4.2% | -15.6
CN(C)N=Nc1nc2c([nH]1)c(=O)n(C)c(=O)n2C | -7.4% | -3.9% | -25.5% | 0.1% | -5.0
CS(=O)(=O)c1ccc(N2CCN(S(=O)(=O)c3cccs3)CC2)c([N+](=O)[O-])c1 | -22.4% | -27.8% | ? | -21.7% | -23.1
COc1cccc(-c2cc(NC=O)c3ncc(-c4cccc(C(=O)NCCN(C)C)c4)n3c2)c1 | 20.6µM* | ? | ? | 23.1µM* | -13.5
O=C(CCCN1C(=O)/C(=C/c2ccccc2Cl)SC1=S)NNC(=O)c1ccncc1 | -9.5% | ? | ? | -5.9% | ?
COc1ccccc1NS(=O)(=O)c1cc(C(=O)N2CCN(C/C=C/c3ccccc3)CC2)ccc1C | -13.9% | ? | ? | -13.9% | -8.1
CC(C)CNC(=O)Nc1ccc(F)c(Cl)c1 | 0.5% | -1.0% | -21.6% | 2.5% | ?
Cc1cccc(Oc2coc3cc(OCC(=O)NC4CCCCC4)ccc3c2=O)c1 | · | 20.6µM* | 23.1µM* | · | ·
O=C(Nc1cccc(N2C(=O)C3C4C=CC(C4)C3C2=O)c1)c1cccs1 (stereo not drawn) | -1.2% | -22.7% | -21.8% | -0.8% | 17.3
O=C(COC(=O)c1ccc(Cl)c(S(=O)(=O)N2CCOCC2)c1)NCc1ccco1 | 15.9% | -18.7% | -27.3% | 19.5% | -1.0
SMILES | HT1080 IDH1KD tx | DT40 TDP1 CPT | TDP1 cell noCPT | HT1080-NT tox | IL-1B inflam inh
CC(C)(C)c1ccccc1NC(=S)NCc1ccccc1 | 9.1% | ? | 18.4µM* | 6.3% | -0.8
O=C(NNC(=O)C12CC3CC(CC(C3)C1)C2)c1ccccc1O | ? | 8.2µM* | 8.2µM* | -17.1% | 11.0
Cc1c(Cl)cccc1NC(=O)CCS(=O)(=O)c1ccc2c(c1)CC(C)N2C(=O)C1CC1 (stereo not drawn) | · | 5.17µM* | 4.11µM* | · | ·
COc1cc(CCCN2C(=S)NC[C@H]2Cc2ccc(O)cc2)cc(OC)c1OC | 0.3% | ? | 14.6µM* | 8.9% | 2.0
O=C(CSc1nc2ccccc2c(=O)n1-c1ccccc1)N1CCc2ccccc2C1 | -26.2% | 25.9µM* | 16.4µM* | -9.9% | -15.9
Nc1nc(-c2ccccc2)[nH]c(=O)c1N=O | 0.5% | -15.7% | ? | -6.0% | 22.7
CCOC(CCn1c(SCc2ccc([N+](=O)[O-])cc2)nc2ccccc2c1=O)OCC | -0.2% | 14.6µM* | 13µM* | -14.6% | ?
O=C(CN1CCN(c2ccccn2)CC1)Nc1cc(C(F)(F)F)ccc1Cl | 3.4%[9.24 µM] | ? | 18.4µM* | -11.7% | -13.1
COc1ccc(NC(=O)c2c(NC(=O)c3cccc(C)c3)sc3c2CCCC3)cc1 | · | -1.2% | -14.0% | · | ·
O=c1[nH]cc(S(=O)(=O)N2CCN(c3cccc(Cl)c3)CC2)c(=O)[nH]1 | 6.0% | 1.3% | 19.3% | -3.1% | -12.6
CCCn1nc(C(=O)N2CC(=O)Nc3ccccc32)c2ccccc2c1=O | ? | 20.6µM* | 14.6µM* | ? | 40.7
COCCCNC(=O)c1ccc(-n2c(-c3ccccc3)cc3c2CCC(C)C3)cc1 (stereo not drawn) | · | ? | 16.4µM* | · | ·
COc1ccccc1Cc1nc2ccccc2nc1SCC(=O)N1CCN(c2ccccc2)CC1 | · | 20.6µM* | 23.1µM* | · | ·
Cn1c(=O)c2c(nc(N3CCOCC3)n2Cc2ccccc2)n(C)c1=O | · | ? | 25.9µM* | · | ·
COc1ccc(C(=O)c2sc(Nc3ccccc3)c(C(=O)Nc3ccc(OC)c(OC)c3)c2N)cc1 | -27.9% | 25.9µM* | 16.4µM* | -10.1% | -5.0
COc1ccccc1NC(=O)CSc1n[nH]c(-c2ccco2)n1 | -3.8% | 6.9% | -16.1% | -1.3% | 8.5
